Among the data in PubChem BioAssay (Tox21) are Potency and outcome values, retold here.

Assay [1] is described as follows: qHTS assay to identify small molecule agonists of the peroxisome proliferator-activated receptor delta (PPARd) signaling pathway - cell viability counter screen (AID 743211). Further: nearly all actives have a fitted effect of over 55% in size. Further: potency means the concentration at half of the fitted maximal effect. The method, boiled down: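 Luminescent ATP viability assay (CellTiter-Glo, 30 min RT) in UAS-bla HEK293H cells carrying the PPAR delta reporter construct, 3000 cells/well, after a 17 h compound treatment at 37 C.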
For orientation: qHTS replaces the single test concentration by a dilution series.

The target of assay [2] is Peroxisome proliferator-activated receptor delta (Homo sapiens) (UniProt Q03181). Nature of the assay: qHTS assay to identify small molecule agonists of the peroxisome proliferator-activated receptor delta (PPARd) signaling pathway (AID 743212; calls by dose curve). The essentials:
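HEK293H PPARd-bla cells; 5 h preincubation 37 C/5% CO2; compound (DMSO) 37 C; LiveBLAzer B/G FRET substrate 2 h RT; fluorescence intensity.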

Assay [3] can be described thus: qHTS assay to identify small molecule antagonists of the peroxisome proliferator-activated receptor delta (PPARd) signaling pathway - cell viability counter screen (AID 743213). Further: nearly all actives have a fitted effect of over 50% in size. The essentials:
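Viability counter-screen, qHTS format: PPARd-bla HEK293H, L165041 300 nM final, 17 h compound exposure at 37 C, CellTiter-Glo luminescence after 30 min RT.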

Assay [4] concerns the target Peroxisome proliferator-activated receptor delta (Homo sapiens) (UniProt Q03181). Nature of the assay: qHTS assay to identify small molecule antagonists of the peroxisome proliferator-activated receptor delta (PPARd) signaling pathway (AID 743215; active means well fitted inhibition curve with a large enough effect in the signal ratio in the repeat runs, not every such curve was filed as active; the % refers to the signal ratio;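 further: cells stimulated with agonist L165041 at 300 nM final during compound exposure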; further: potency means the concentration at half of the fitted maximal effect). The method, boiled down: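 PPARd UAS-bla HEK293H cells were pre-incubated 5 h at 37 C, then given test compounds in DMSO plus agonist L165041 (300 nM final). After 17 h at 37 C, beta-lactamase FRET substrate was added; fluorescence read after 2 h at room temperature.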

In assay [5] the target is Bile acid receptor (Homo sapiens) (UniProt Q96RI1). Nature of the assay: qHTS assay to identify small molecule antagonists of the farnesoid-X-receptor (FXR) signaling pathway (AID 743217; active means well fitted inhibition curve with a large enough effect in the signal ratio in the repeat runs, not every such curve was filed as active; the % refers to the signal ratio; further: potency means the concentration at half of the fitted maximal effect). The method, boiled down: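 FXR-UAS-bla HEK 293T cells pre-incubated 5 h at 37 °C, then exposed to compounds with chenodeoxycholic acid (50 uM final) for 16 h at 37 °C. Beta-lactamase reporter read by LiveBLAzer B/G FRET substrate fluorescence after 2 h at room temperature.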
Sequence of Bile acid receptor (Homo sapiens) (Q96RI1 whole entry, looked up): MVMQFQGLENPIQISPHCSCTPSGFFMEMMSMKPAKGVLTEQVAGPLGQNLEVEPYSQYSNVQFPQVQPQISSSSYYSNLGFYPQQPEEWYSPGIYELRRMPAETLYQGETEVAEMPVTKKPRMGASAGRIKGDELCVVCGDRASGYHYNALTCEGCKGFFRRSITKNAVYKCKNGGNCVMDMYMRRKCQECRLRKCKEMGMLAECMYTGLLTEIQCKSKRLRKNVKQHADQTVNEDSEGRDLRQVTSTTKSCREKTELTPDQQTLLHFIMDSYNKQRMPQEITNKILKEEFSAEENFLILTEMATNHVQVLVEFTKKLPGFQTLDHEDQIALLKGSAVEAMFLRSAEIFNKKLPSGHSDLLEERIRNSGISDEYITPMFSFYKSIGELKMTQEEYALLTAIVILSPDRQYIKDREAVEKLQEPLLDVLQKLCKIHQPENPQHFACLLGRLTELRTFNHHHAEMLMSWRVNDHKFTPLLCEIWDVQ

Assay [6] can be described thus: qHTS assay to identify small molecule agonists of the farnesoid-X-receptor (FXR) signaling pathway - cell viability counter screen (AID 743218). Further: nearly all actives have a fitted effect of over 45% in size. Further: potency means the concentration at half of the fitted maximal effect. The essentials: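 FXR-UAS-bla HEK 293T cells, plated 5 h at 37 C, were exposed to compounds for 16 h at 37 C. CellTiter-Glo was then added to the same wells as the bla readout; luminescence read after 30 min at room temperature.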

The target of assay [7] is Bile acid receptor (Homo sapiens) (UniProt Q96RI1). The assay is described as follows: qHTS assay to identify small molecule agonists of the farnesoid-X-receptor (FXR) signaling pathway (AID 743220; active means well fitted activation curve with a large enough effect in the signal ratio in the repeat runs, not every such curve was filed as active; the % refers to the signal ratio). The essentials: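 Beta-lactamase reporter under UAS control in GeneBLAzer FXR HEK 293T cells (5000/well) measured with LiveBLAzer FRET substrate after 2 h at room temperature. Compound exposure lasted 16 h at 37C.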

In assay [8] the target is Vitamin D3 receptor (Homo sapiens) (UniProt P11473). The assay is described as follows: qHTS assay to identify small molecule agonists of the vitamin D receptor (VDR) signaling pathway (AID 743222; calls by dose curve). The method, boiled down: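 VDR-bla cells were plated 4 h at 37C/5% CO2, then exposed to compounds in DMSO for 16 h. After LiveBLAzer B/G FRET substrate addition and 2 h at room temperature, beta-lactamase reporter fluorescence was read.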
Sequence of Vitamin D3 receptor (Homo sapiens) (P11473 whole entry, looked up): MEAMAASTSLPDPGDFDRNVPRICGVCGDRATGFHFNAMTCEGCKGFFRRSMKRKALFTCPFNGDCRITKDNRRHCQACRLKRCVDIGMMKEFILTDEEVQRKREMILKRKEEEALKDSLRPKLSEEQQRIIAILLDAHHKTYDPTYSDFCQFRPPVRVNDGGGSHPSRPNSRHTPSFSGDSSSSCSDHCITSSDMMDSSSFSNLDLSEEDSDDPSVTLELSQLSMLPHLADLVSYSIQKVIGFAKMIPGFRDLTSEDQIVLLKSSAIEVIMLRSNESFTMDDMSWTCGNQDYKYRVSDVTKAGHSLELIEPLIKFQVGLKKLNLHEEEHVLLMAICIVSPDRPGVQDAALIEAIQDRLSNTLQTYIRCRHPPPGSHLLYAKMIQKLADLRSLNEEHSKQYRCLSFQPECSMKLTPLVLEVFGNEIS

The nature of assay [9]: qHTS assay to identify small molecule antagonists of the farnesoid-X-receptor (FXR) signaling pathway - cell viability counter screen (AID 743221; active means well fitted cell-killing curve with a large enough effect in the repeat runs, not every such curve was filed as active; further: nearly all actives have a fitted effect of over 50% in size). The essentials: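 In GeneBLAzer FXR-UAS-bla HEK 293T cells stimulated with 50 uM chenodeoxycholic acid (final), compounds acted for 16 h at 37 C. Viability was assessed afterwards by CellTiter-Glo luminescence.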
Assay [10] concerns the target Vitamin D3 receptor (Homo sapiens) (UniProt P11473). The assay is described as follows: qHTS assay to identify small molecule antagonists of the vitamin D receptor (VDR) signaling pathway (AID 743223; active means well fitted inhibition curve with a large enough effect in the signal ratio in the repeat runs, not every such curve was filed as active; the % refers to the signal ratio). The essentials: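 Agonist 1alpha,25-dihydroxyvitamin D3 (3 nM in well) was added with each compound to VDR-bla cells preincubated 4 h. Cells stood 16 h at 37C, then FRET substrate 2 h at room temperature; fluorescence intensity recorded.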

Values joined by “and” are separate entries in the source; they are usually repeats but may differ in a detail not shown here. Equal values may be shown once. Inconclusive results are not listed. Active and inactive are the calls of the source. Unless noted, the call rests on the fitted dose curve; in most records, active means well fitted curve in the direction sought with a large enough effect in the repeat runs; inconclusive means weak or mixed curves; inactive means no such curve, though single readings can be large; an effect the other way counts as inactive or inconclusive.

Sequence of Peroxisome proliferator-activated receptor delta (Homo sapiens) (Q03181 whole entry, looked up): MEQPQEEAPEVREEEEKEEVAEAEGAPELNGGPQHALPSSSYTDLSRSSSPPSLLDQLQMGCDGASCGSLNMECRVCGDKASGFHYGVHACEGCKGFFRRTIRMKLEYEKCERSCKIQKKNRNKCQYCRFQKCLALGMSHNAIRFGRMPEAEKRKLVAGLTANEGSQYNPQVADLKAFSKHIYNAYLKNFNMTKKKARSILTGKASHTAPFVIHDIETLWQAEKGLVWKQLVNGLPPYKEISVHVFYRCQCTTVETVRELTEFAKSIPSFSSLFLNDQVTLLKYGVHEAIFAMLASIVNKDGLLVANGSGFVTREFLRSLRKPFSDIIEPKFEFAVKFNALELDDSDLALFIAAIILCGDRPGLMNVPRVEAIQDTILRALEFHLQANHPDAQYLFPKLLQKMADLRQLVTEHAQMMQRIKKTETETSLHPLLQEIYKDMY

In the case of `CC1=C(C(=O)Nc2ccccc2)SCCO1`, the Potency result in [1], in [2], in assay [3], in assay [4], in [5] and in assay [6] was “inactive” in each case. Moreover, in assay [7], the Potency entry is “inactive”. In addition, the molecule was called inactive in assay [8].
For `O=NN(c1ccccc1)c1ccccc1`, the Potency entry in assay [1], in assay [2], in assay [3], in assay [4], in assay [5] and in assay [6] was “inactive” each time. The Potency entry in assay [7] and in assay [9] was “inactive” throughout.
As to `ClC(Cl)(Cl)c1ccccc1`, the Potency entry in assay [1], in assay [2], in assay [3], in assay [4], in [5] and in assay [6] was “inactive” each time. Moreover, the Potency entry in [7] and in [9] was “inactive” throughout. Moreover, the molecule was called inactive in [8].
For the molecule `CCCCC(C#N)(Cn1cncn1)c1ccc(Cl)cc1` (stereo unspecified), the Potency entry in assay [1], in [2], in [3], in [4], in assay [6] and in assay [9] was “inactive” throughout.
Take `CCCCOC(=O)COC(=O)c1ccccc1C(=O)OCCCC`: the Potency entry in assay [1], in assay [2], in assay [3], in assay [4] and in assay [6] was “inactive” throughout.
For `c1ccc2c(c1)Nc1ccccc1S2`, the Potency entry in assay [1], in [2], in [3], in assay [4] and in assay [6] was “inactive” throughout.
In the case of `CC(C)Nc1nc(Cl)nc(NC(C)C)n1`, the Potency entry in assay [1], in assay [2], in assay [3], in assay [4], in assay [6] and in [9] was “inactive” each time. Moreover, the molecule was called inactive in assay [8].
For the molecule `O=P(OCCCl)(OCCCl)OCCCl`, the Potency entry in assay [1], in assay [2], in assay [3], in [4], in assay [5] and in [6] was “inactive” in each case. In addition, the Potency entry in assay [7] and in [9] was “inactive” in each case. For the same molecule, in assay [8], the molecule was called inactive.
For `CC(C)=CC1C(C(=O)OCc2cccc(Oc3ccccc3)c2)C1(C)C` (stereo unspecified), the Potency result in [1], in assay [2], in [3], in assay [4], in assay [5] and in assay [6] was “inactive” each time. In addition, the Potency entry in assay [7] and in assay [10] was “inactive” in each case. The outcome in assay [8] was inactive.
Regarding `Nc1ncn[nH]1`, the Potency entry in assay [1], in assay [2], in assay [3], in assay [4], in assay [5] and in assay [6] was “inactive” in each case. For the same molecule, the Potency entry in assay [7] and in assay [9] was “inactive” each time.
With `O=C1CCCO1`, the Potency result in assay [1], in assay [2], in [3], in [4], in [5] and in assay [6] was “inactive” throughout. Also, the Potency result in assay [7] is “inactive”. The call in assay [8] was inactive.
In the case of `CC1(C)C(C(=O)OC(C#N)c2cccc(Oc3ccccc3)c2)C1(C)C` (stereo unspecified), the Potency result in assay [1], in assay [2], in assay [3], in [4], in [6] and in assay [7] was “inactive” throughout. The Potency entry in assay [9] is “inactive”. For the same molecule, in assay [8], the outcome was inactive.
`C[N+](C)(C)CC(=O)[O-]`: the Potency result in assay [1], in assay [2], in [3], in assay [4], in assay [6] and in assay [9] was “inactive” in each case.
For the molecule `ClC(Cl)(Cl)Br`, the Potency result in [1], in [2], in [3], in assay [4], in [5] and in assay [6] was “inactive” in each case. Also, the Potency entry in assay [7] and in assay [9] was “inactive” in each case. Moreover, the result in assay [8] was inactive.
Regarding `CCNc1nc(Cl)nc(NC(C)(C)C#N)n1`, the Potency entry in assay [1], in assay [2], in assay [3], in [4], in assay [6] and in [9] was “inactive” in each case.
On to `C[N+](C)(C)CC(=O)O`, for which the Potency result in assay [1], in [2], in assay [3] and in assay [4] was “inactive” in each case.
With `CCOP(=S)(OCC)OP(=S)(OCC)OCC`, the Potency result in assay [1], in assay [2], in [3], in assay [4], in assay [6] and in assay [7] was “inactive” each time.
Regarding `N#CCCCCC#N`, the Potency result in assay [1], in assay [2], in assay [3], in assay [4], in assay [5] and in assay [6] was “inactive” each time. For the same molecule, the Potency result in assay [7] and in assay [9] was “inactive” each time. Further, the outcome in assay [8] was inactive.
Turning to `CCN(CC)C(=O)C(C)Oc1cccc2ccccc12` (stereo unspecified), the Potency result in assay [1], in [2], in assay [3], in assay [4], in assay [5] and in [6] was “inactive” each time. Further, in assay [7], the Potency result is “inactive”.
Consider `Oc1ccc(Cl)cc1Cl`, for which the Potency entry in assay [1], in [2], in assay [3], in assay [4], in assay [5] and in assay [6] was “inactive” throughout. The Potency entry in assay [7] and in [9] was “inactive” in each case. Moreover, the result in assay [8] was inactive.
Take `C[C@]12CC[C@H]3[C@@H](CCC4=CC(=O)CC[C@@H]43)[C@@H]1CC[C@@H]2O`: the Potency entry in [1], in assay [2], in assay [3], in assay [4], in assay [5] and in assay [6] was “inactive” in each case. Further, in assay [7], the Potency result was “inactive”. Besides, in assay [8], the result was inactive.
`C=C(C)C#N`: the Potency result in assay [1], in assay [2], in assay [3], in [4], in assay [5] and in assay [6] was “inactive” each time. Besides, the Potency result in assay [7] and in [9] was “inactive” throughout. Moreover, the outcome in assay [8] was inactive.
As for `CC[n+]1c(-c2ccccc2)c2cc(N)ccc2c2ccc(N)cc21`, the Potency in assay [1] is 24.4 µM (active); in [4] it was 24.4 µM (active) and 23.7 µM (active); in assay [5] it was 7.73 µM (active) and 5.31 µM (active); in [6], 0.614 µM (active). Moreover, the Potency entry in assay [2], in [3] and in assay [9] was “inactive” throughout. In [8], the molecule was called inactive.
`CCCCOCC1CO1` (stereo unspecified): the Potency result in assay [1], in [2], in [3], in [4], in [5] and in assay [6] was “inactive” each time. Moreover, the Potency result in assay [7], in assay [9] and in assay [10] was “inactive” each time. The call in assay [8] was inactive.
